Measured values from the supplement of paper PMC12282887.
± gives the standard deviation of the averaged measurements.

Experiments:
Assay in all cases: promoter activity interaction Z-score (Lux/OD deviation from empty-vector control); higher = stronger promoter induction by the compound
[1] = test system: E. coli BW25113 acrABp lux reporter
Method in brief: (§1)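 Every compound was given at four 1:2 dilutions, in biological duplicates, to E. coli BW25113 carrying low-copy luxCDABE promoter reporters in wild-type or single-gene deletion backgrounds. Growth in 40 µl LB Lennox in 384-well plates at 37°C was followed by OD600 and luminescence readings every 30 min for 12 h, integrated over 0–8 h for wild type and 1–9 h for deletion strains, with wells below 10% of the median growth value excluded. Scores are Z-transformed residuals of growth-normalised luminescence fitted against a control.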

[2] = test system: E. coli BW25113 micFp lux reporter
Method in brief: as §1

[3] = test system: E. coli BW25113 ompFp lux reporter
Method in brief: as §1

[4] = test system: E. coli BW25113 robp lux reporter
Method in brief: as §1

[5] = test system: E. coli BW25113 soxSp lux reporter
Method in brief: as §1

[6] = test system: E. coli BW25113 tolCp lux reporter
Method in brief: as §1

[7] = 24.3 µg/ml, genetic background: wild type
[8] = 24.3 µg/ml, genetic background: ΔmarA
[9] = 24.3 µg/ml, genetic background: Δrob
[10] = 24.3 µg/ml, genetic background: ΔsoxS
[11] = 48.5 µg/ml, genetic background: wild type
[12] = 48.5 µg/ml, genetic background: ΔmarA
[13] = 48.5 µg/ml, genetic background: Δrob
[14] = 48.5 µg/ml, genetic background: ΔsoxS
[15] = 97.1 µg/ml, genetic background: wild type
[16] = 97.1 µg/ml, genetic background: ΔmarA
[17] = 97.1 µg/ml, genetic background: Δrob
[18] = 97.1 µg/ml, genetic background: ΔsoxS
[19] = 194.2 µg/ml, genetic background: wild type
[20] = 194.2 µg/ml, genetic background: ΔmarA
[21] = 194.2 µg/ml, genetic background: Δrob
[22] = 194.2 µg/ml, genetic background: ΔsoxS

Structure (SMILES): Cn1c(=O)c2c(ncn2C)n(C)c1=O [Caffeine]
- promoter activity interaction Z-score [1, 7]: -0.0906 ± 0.17
- promoter activity interaction Z-score [1, 8]: 1.25 ± 2.5
- promoter activity interaction Z-score [1, 9]: 0.229 ± 0.12
- promoter activity interaction Z-score [1, 10]: 0.234 ± 0.23
- promoter activity interaction Z-score [1, 11]: 0.0551 ± 0.06
- promoter activity interaction Z-score [1, 12]: 0.244 ± 1.1
- promoter activity interaction Z-score [1, 13]: 0.254 ± 0.35
- promoter activity interaction Z-score [1, 14]: 0.3 ± 0.18
- promoter activity interaction Z-score [1, 15]: 0.0174 ± 0.31
- promoter activity interaction Z-score [1, 16]: 0.17 ± 0.29
- promoter activity interaction Z-score [1, 17]: 0.132 ± 0.014
- promoter activity interaction Z-score [1, 18]: 0.864 ± 1
- promoter activity interaction Z-score [1, 19]: 0.303 ± 0.24
- promoter activity interaction Z-score [1, 20]: -0.0252 ± 0.29
- promoter activity interaction Z-score [1, 21]: 0.0753 ± 0.22
- promoter activity interaction Z-score [1, 22]: 0.762 ± 0.37
- promoter activity interaction Z-score [2, 7]: 1.28 ± 0.39
- promoter activity interaction Z-score [2, 8]: 1.01 ± 0.13
- promoter activity interaction Z-score [2, 9]: 0.0768 ± 0.058
- promoter activity interaction Z-score [2, 10]: 1.65 ± 0.72
- promoter activity interaction Z-score [2, 11]: 2.71 ± 0.15
- promoter activity interaction Z-score [2, 12]: 1.72 ± 0.17
- promoter activity interaction Z-score [2, 13]: -0.0682 ± 0.092
- promoter activity interaction Z-score [2, 14]: 2.27 ± 0.1
- promoter activity interaction Z-score [2, 15]: 3.93 ± 0.29
- promoter activity interaction Z-score [2, 16]: 3.13 ± 0.049
- promoter activity interaction Z-score [2, 17]: -0.0129 ± 0.082
- promoter activity interaction Z-score [2, 18]: 4.2 ± 0.47
- promoter activity interaction Z-score [2, 19]: 9.84 ± 0.76
- promoter activity interaction Z-score [2, 20]: 6.96 ± 1.9
- promoter activity interaction Z-score [2, 21]: 0.216 ± 0.022
- promoter activity interaction Z-score [2, 22]: 9.87 ± 0.2
- promoter activity interaction Z-score [3, 7]: 0.171 ± 0.69
- promoter activity interaction Z-score [3, 8]: 0.0413 ± 0.047
- promoter activity interaction Z-score [3, 9]: 0.636 ± 0.1
- promoter activity interaction Z-score [3, 10]: 0.0579 ± 0.15
- promoter activity interaction Z-score [3, 11]: 0.648 ± 0.61
- promoter activity interaction Z-score [3, 12]: 0.121 ± 0.51
- promoter activity interaction Z-score [3, 13]: -0.106 ± 0.46
- promoter activity interaction Z-score [3, 14]: -0.0276 ± 0.3
- promoter activity interaction Z-score [3, 15]: -0.351 ± 0.49
- promoter activity interaction Z-score [3, 16]: 0.00292 ± 0.16
- promoter activity interaction Z-score [3, 17]: -0.133 ± 0.69
- promoter activity interaction Z-score [3, 18]: 0.291 ± 0.42
- promoter activity interaction Z-score [3, 19]: 0.651 ± 0.51
- promoter activity interaction Z-score [3, 20]: 0.268 ± 0.19
- promoter activity interaction Z-score [3, 21]: 0.227 ± 0.64
- promoter activity interaction Z-score [3, 22]: 0.245 ± 0.21
- promoter activity interaction Z-score [4, 7]: 0.0869 ± 0.41
- promoter activity interaction Z-score [4, 8]: 1.13 ± 1.2
- promoter activity interaction Z-score [4, 9]: 0.442 ± 0.56
- promoter activity interaction Z-score [4, 10]: 1.35 ± 0.27
- promoter activity interaction Z-score [4, 11]: 1.03 ± 0.53
- promoter activity interaction Z-score [4, 12]: -0.488 ± 0.27
- promoter activity interaction Z-score [4, 13]: 0.545 ± 0.89
- promoter activity interaction Z-score [4, 14]: 1.19 ± 0.12
- promoter activity interaction Z-score [4, 15]: -0.142 ± 0.26
- promoter activity interaction Z-score [4, 16]: -0.194 ± 0.34
- promoter activity interaction Z-score [4, 17]: -0.0955 ± 0.42
- promoter activity interaction Z-score [4, 18]: -0.0533 ± 0.92
- promoter activity interaction Z-score [4, 19]: -0.121 ± 0.73
- promoter activity interaction Z-score [4, 20]: -0.257 ± 0.088
- promoter activity interaction Z-score [4, 21]: 0.111 ± 1.4
- promoter activity interaction Z-score [4, 22]: -1.19 ± 0.4
- promoter activity interaction Z-score [5, 7]: -0.0276 ± 0.14
- promoter activity interaction Z-score [5, 8]: 0.29 ± 0.3
- promoter activity interaction Z-score [5, 9]: 0.512 ± 0.15
- promoter activity interaction Z-score [5, 10]: -0.000875 ± 0.083
- promoter activity interaction Z-score [5, 11]: 0.149 ± 0.051
- promoter activity interaction Z-score [5, 12]: 0.331 ± 0.32
- promoter activity interaction Z-score [5, 13]: 0.0369 ± 0.011
- promoter activity interaction Z-score [5, 14]: 0.0413 ± 0.11
- promoter activity interaction Z-score [5, 15]: 0.0939 ± 0.035
- promoter activity interaction Z-score [5, 16]: 0.405 ± 0.044
- promoter activity interaction Z-score [5, 17]: 0.395 ± 0.12
- promoter activity interaction Z-score [5, 18]: 0.167 ± 0.44
- promoter activity interaction Z-score [5, 19]: 0.212 ± 0.044
- promoter activity interaction Z-score [5, 20]: 0.529 ± 0.026
- promoter activity interaction Z-score [5, 21]: 0.257 ± 0.16
- promoter activity interaction Z-score [5, 22]: 0.6 ± 0.85
- promoter activity interaction Z-score [6, 7]: -0.298 ± 0.42
- promoter activity interaction Z-score [6, 8]: 0.922 ± 0.83
- promoter activity interaction Z-score [6, 9]: -0.0951 ± 0.85
- promoter activity interaction Z-score [6, 10]: 0.425 ± 0.39
- promoter activity interaction Z-score [6, 11]: 0.642 ± 1.2
- promoter activity interaction Z-score [6, 12]: 0.724 ± 0.083
- promoter activity interaction Z-score [6, 13]: -0.684 ± 0.056
- promoter activity interaction Z-score [6, 14]: 0.896 ± 0.56
- promoter activity interaction Z-score [6, 15]: 0.921 ± 0.51
- promoter activity interaction Z-score [6, 16]: 0.55 ± 0.57
- promoter activity interaction Z-score [6, 17]: -0.368 ± 0.11
- promoter activity interaction Z-score [6, 18]: 1.64 ± 0.38
- promoter activity interaction Z-score [6, 19]: 1.37 ± 0.41
- promoter activity interaction Z-score [6, 20]: 1.61 ± 1.5
- promoter activity interaction Z-score [6, 21]: 0.892 ± 0.67
- promoter activity interaction Z-score [6, 22]: 0.579 ± 1
